The text below walks through data of the supplement of paper PMC6555819.

Common to all, as to assay: PBM binding z-score (relative to random genomic background probes); higher = stronger binding; sequences stand for … in GC…GCGATTGACAGCGTAGAATGAAGG
For test [1], the system named is RARb homodimer (NR concentration 270 nM). The procedure, abridged:
(§1)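 Random background probes are the reference for binding z-scores. These scores derive from regression-normalized fluorescence on custom Agilent 4×180K protein-binding microarrays incubated 1 h with ligand-free nuclear receptor dimers. Binding was detected with antibodies against each partner (one per run).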

Test [2] has as its system RARg:RXRa (NR concentration 270 nM, RXRa partner concentration 90 nM). The procedure, abridged: as §1
In test [3] the test system is RARg homodimer (NR concentration 270 nM). Put shortly:
as §1

Test [4] deals with RXRa DBDmut IVT, anti-RXR (DBD mutation: RXRa K156A/R161A, NR concentration 90 nM). Put shortly: as §1
For test [5], the system named is RXRa homodimer (NR concentration 180 nM). Put shortly:
as §1

Test [6] has as its system THRa:RXRa (NR concentration 90 nM, RXRa partner concentration 90 nM). The procedure, abridged:
as §1

Test [7] relates to THRa homodimer (NR concentration 90 nM). Put shortly:
as §1

The test system of test [8] is VDR homodimer (NR concentration 270 nM). The procedure, abridged:
as §1

GCTTACGGGTCATAGGTTATAGCATGAATAGAAT: the PBM binding z-score in test [1] was 2.49; in test [2], 4.99; in test [3] it was 3.83; in test [4], 2.34; in test [5] it was 6.22; in test [6], 2.9. In addition, the values for the PBM binding z-score in test [7] and in test [8] were 0.18 and 0.952, respectively.
With CGAACTAGGTCAGAACAGAACAGTGAAGGATGAT, the PBM binding z-score in test [1] stood at 1.65; in test [2], 2.36; in test [3], 3.14; in test [4], 0.286; in test [5] it was 1.16; in test [6], 1.34. Also, the values for the PBM binding z-score in test [7] and in test [8] were -0.073 and -0.0834, respectively.
TCATGTAGGTAAATGCTAGGTGAAAGTCCGATCT: the PBM binding z-score was 0.541 in test [1]; 0.226 in test [2]; 0.15 in test [3]; 1.26 in test [4]; 0.398 in test [5]; 1.28 in test [6]. The figures for the PBM binding z-score in test [7] and in test [8] were 0.741 and 0.319, respectively.
As for CCTATTAGTTGACCATAAGGGCACCCGAAGCTCG, the PBM binding z-score was 1.86 in test [1]; 1.16 in test [2]; 1.04 in test [3]; 0.326 in test [4]; 0.908 in test [5]; 2.02 in test [6]. Further, the PBM binding z-score in test [7] turned out to be 1.61; in test [8], 1.39.
Regarding AGTCAAAGTTCAGGACGAGGTAACCTAAAGCACG, the PBM binding z-score in test [1] is 3.52; in test [2], 4.84; in test [3], 4.86; in test [4] it was 2.85; in test [5] it was 3.15; in test [6] it was 3.88. The figures for the PBM binding z-score in test [7] and in test [8] were 1.92 and 2.29, respectively.
Regarding CCTACTGGGCCACGAAAGGTCATTGGTTCAGTGA, the PBM binding z-score was found to be 4.95 in test [1]; 4.88 in test [2]; 4.56 in test [3]; 0.546 in test [4]; 5.25 in test [5]; 3.8 in test [6]. The PBM binding z-score in test [7] is 1.18; in test [8], 3.08.
With TCGAGTAGATTAGTCGGGGCATTCAGCCAACATA, the PBM binding z-score in test [1] is -0.464; in test [2] it was -0.658; in test [3], -0.665; in test [4], 0.38; in test [5], -0.393; in test [6] it was -0.269. In addition, the values for the PBM binding z-score in test [7] and in test [8] were -0.485 and -0.548, respectively.
